Data: PubChem BioAssay AID504329 (Southern Research Specialized Biocontainment Screening …, 2011)
The campaign covered roughly 340,000 compounds. About 1,000 (0.29%) were called active. Cut-off read from the data, not from the text of the source: inconclusive = inhibition above about 27% without an active follow-up result; inactive = below that. These entries were drawn from the full list. Entries with a potency or affinity are not part of this list.

Assay: NS1A inhibition, H1N1 influenza, cell based functional assay (AID 504329)
Conditions: percent inhibition, at 12.5 µM, active compounds read high

Row | SMILES | inhibition
1 | Cc1ccc(C2=NOC(=O)/C2=C\C=C\c2ccccc2)cc1 | -3.38% (inactive)
2 | O=C/C=C/c1ccccc1 | 2.7% (inactive)
3 | CC1=C(C)N(C)[C@H](c2ccccc2Br)[C@H](O)C1=O | -9.31% (inactive)
4 | O=C(CSc1nnc(-c2cccnc2)n1Cc1ccccc1)N1CCOCC1 | 0.45% (inactive)
5 | Cc1ccc(Nc2nc(-c3c(C)nc4ncccn34)cs2)cc1 | -0.31% (inactive)
6 | Cc1nc2ncccn2c1-c1csc(Nc2ccc(O)cc2)n1 | 5.22% (inactive)
7 | S=C(NCc1ccco1)Nc1ccc(Cl)cc1Cl | 0.07% (inactive)
8 | Cc1nc2ccccc2c(=O)n1CCCN1CCOCC1 | -0.85% (inactive)
9 | N=c1n(CCN2CCOCC2)c2ccccc2n1CC(=O)c1cccc([N+](=O)[O-])c1 | 0.36% (inactive)
10 | CCc1cc2c(=O)[nH]c(-c3ccncc3)nc2s1 | -1.62% (inactive)
11 | O=c1[nH]c(-c2ccccn2)nc2sc(-c3ccccc3)cc12 | 1.57% (inactive)
12 | COC(=O)c1cc(NS(=O)(=O)c2ccc(NC(C)=O)cc2)ccc1Cl | 10.8% (inactive)
13 | O=C(NCCCN1CCOCC1)C(=O)N/N=C/c1cccc2ccccc12 | -23.6% (inactive)
14 | Oc1cccc(/C=N/NC(=S)NCCN2CCOCC2)c1O | -11.6% (inactive)
15 | COc1cc(/C=N/NC(=S)NCCN2CCOCC2)ccc1O | -6.09% (inactive)
16 | COc1cc(/C=N/NC(=S)NCCN2CCOCC2)cc(OC)c1OC | -0.84% (inactive)
17 | CCCCNC(=S)N/N=C/c1cccc(OCC)c1O | -0.5% (inactive)
18 | COc1cc(OC)c(OC)cc1/C=N/NC(=S)NCCN1CCOCC1 | -3.02% (inactive)
19 | S=C(NCCN1CCOCC1)N/N=C/c1ccccc1 | 4.1% (inactive)
20 | O=C(NCCCN1CCOCC1)C(=O)N/N=C/c1ccccc1Cl | -2.62% (inactive)
21 | N#C/C(=C\Nc1ccc(Cl)cc1)S(=O)(=O)c1ccccn1 | -7.92% (inactive)
22 | Cc1ccc2nc(SCC(=O)Nc3cccc([N+](=O)[O-])c3)[nH]c2c1 | 4.1% (inactive)
23 | CCOC(=O)C1=C(C)C(c2ccccc2O)NC(=O)N1 (centres undefined) | -4.1% (inactive)
24 | CCCOc1ccc(-c2nc(OCC)c3ccccc3n2)cc1 | -12.4% (inactive)

Row | SMILES | inhibition
25 | COc1cc2c(cc1OC)C(c1ccsc1)CC(=O)N2 (centres undefined) | 2.33% (inactive)
26 | O=C(O)c1ccccc1Nc1ccccc1C(=O)O | 5.1% (inactive)
27 | O=C(O)c1ccccc1Nc1ccnc(Cl)n1 | 4.77% (inactive)
28 | CCOC(=O)N1CCC(=C(C#N)C(=O)Nc2cc(OC)ccc2OC)CC1 | 7.42% (inactive)
29 | O=C(CSc1n[nH]c(-c2ccco2)n1)Nc1ccccc1F | 2.4% (inactive)
30 | Cc1nc(SCC(=O)Nc2cccc(Cl)c2)n[nH]1 | -19.4% (inactive)
31 | COc1ccccc1-c1nc(SCC(=O)Nc2ccccc2F)n[nH]1 | -2.78% (inactive)
32 | O=C(CSc1n[nH]c(-c2ccncc2)n1)Nc1ccccc1 | -1.24% (inactive)
33 | O=C(CSc1n[nH]c(-c2cccnc2)n1)Nc1ccccc1 | -8.39% (inactive)
34 | COc1ccccc1NC(=O)CSc1n[nH]c(-c2cccnc2)n1 | 2.96% (inactive)
35 | COc1ccccc1NC(=O)CSc1n[nH]c(-c2ccco2)n1 | -13% (inactive)
36 | O=C(CSc1n[nH]c(-c2cccnc2)n1)Nc1cccc(Cl)c1 | 0.29% (inactive)
37 | CCOC(=O)c1c(C)[nH]c(C)c1S(=O)(=O)N(C)CC(=O)Nc1ccccc1F | -8.93% (inactive)
38 | COc1ccc(OC2C(=O)N(CCc3ccc(OC)c(OC)c3)C2c2ccc3c(c2)OCO3)cc1 (centres undefined) | 22.8% (inactive)
39 | Cc1cc(C)cc(OCC(O)Cn2nc(C)cc2C)c1 (centres undefined) | -5.82% (inactive)
40 | CC(C)Cc1nc(Cl)c(C#N)c2c1CCCC2 | 0.11% (inactive)
41 | COCC1CCN(C(=O)C2CCC(=O)N(C3CCCCCC3)C2)CC1 (centres undefined) | 8.12% (inactive)
42 | COC(=O)CN1C(=O)Nc2ccc(Cl)cc2C1c1ccccc1 (centres undefined) | 4.9% (inactive)
43 | CC(=O)c1nn(-c2cccc(C)c2)cc1C(=O)c1cccc(Br)c1 | 2.16% (inactive)
44 | O=C(Nc1ccc(F)cc1)c1ccc(CSc2ccc(Cl)cc2)o1 | -1.55% (inactive)
45 | C=CCn1c(SCC(=O)C(C)(C)C)nnc1-c1ccccn1 | -6.69% (inactive)
46 | COc1ccccc1N1CCN(S(=O)(=O)c2c(C(=O)N3CCOCC3)c(C)n(C)c2C)CC1 | 6.32% (inactive)
47 | CCCCCOc1ccc(C(O)C(CN2CCOCC2)c2ccccc2)cc1 (centres undefined) | -5.3% (inactive)
48 | C[C@H](CO)N1C[C@H](C)[C@@H](CN(C)Cc2ccncc2)Oc2c(NS(=O)(=O)c3ccccc3)cccc2C1=O | -17% (inactive)

Row | SMILES | inhibition
49 | Cc1ccccc1NC(=O)CSc1n[nH]c(-c2ccccn2)n1 | -5.83% (inactive)
50 | O=C(CSc1n[nH]c(-c2ccncc2)n1)Nc1ccc(Cl)cc1 | -0.89% (inactive)
51 | COc1ccc(NC(=O)CSc2n[nH]c(-c3ccco3)n2)cc1 | -5.29% (inactive)
52 | Cc1ccc(C)c(NC(=O)CSc2n[nH]c(-c3ccncc3)n2)c1 | -3.36% (inactive)
53 | COc1ccc(NC(=O)CSc2ccccn2)cc1 | 4.92% (inactive)
54 | O=C(CSc1n[nH]c(-c2ccco2)n1)Nc1ccc(F)cc1 | 7.45% (inactive)
55 | O=C(CSc1n[nH]c(-c2ccncc2)n1)Nc1ccc(F)cc1 | 0.02% (inactive)
56 | O=C(CSc1n[nH]c(-c2cccnc2)n1)Nc1ccc(Cl)cc1 | 2.6% (inactive)
57 | C[C@@H](NC(=O)Cn1cnc2c(NCc3ccccc3)ncnc21)c1cccc2ccccc12 | -9.17% (inactive)
58 | CCN(CC(=O)Nc1ccccc1C(F)(F)F)C(=O)CCS(=O)(=O)c1ccc(Cl)cc1 | -2.32% (inactive)
59 | CC(C)CN(C(=O)CN(C)CC(=O)Nc1ccc(Cl)c(C(F)(F)F)c1)c1c(N)n(CC(C)C)c(=O)[nH]c1=O | -3.46% (inactive)
60 | CN=C1CC(C)(C)CC(=O)/C1=C(/O)CCCN1C(=O)c2ccccc2C1=O | -2.2% (inactive)
61 | CC12CCC(=O)N1C(C(=O)Nc1nc(-c3ccc(F)c(F)c3)cs1)CS2 (centres undefined) | -0.9% (inactive)
62 | Cc1cccc(NC(=S)NC2CC3CCCC(C2)N3CC(C)C)c1 (centres undefined) | -0.58% (inactive)
63 | COc1cccc(CN2CC(C(=O)N(C)Cc3ccnc4ccccc34)CCC2=O)c1 (centres undefined) | -0.38% (inactive)
64 | COc1cc2cc(CN(CCCN3CCOCC3)C(=O)Nc3ccccc3F)c(=O)[nH]c2cc1OC | -7.1% (inactive)
65 | CCCCNC(=O)Cc1coc2ccc3ccccc3c12 | -8.22% (inactive)
66 | CCC(C)[C@H](NS(=O)(=O)c1ccc(C)cc1)C(=O)N1CCC(C(=O)N[C@H](C(=O)O)c2ccccc2)CC1 (some centres undefined) | -3.12% (inactive)
67 | COc1ccc2[nH]c3c(c2c1)CCN1C(=O)C(CC(=O)NCCCn2ccnc2)C[C@H](C(=O)N2CCOCC2)[C@@]31C (some centres undefined) | -0.65% (inactive)
68 | COc1ccc(S(=O)(=O)N2CN3CCN(C3)C2)cc1OC | -1.61% (inactive)
69 | CC(=O)Nc1cccc(OCC(=O)NCCC2=CCCCC2)c1 | 5.18% (inactive)
70 | Cc1ccc(NC(=O)CSc2n[nH]c(-c3ccco3)n2)cc1 | -7.19% (inactive)
71 | Cc1ccc(NC(=O)CSc2n[nH]c(-c3ccncc3)n2)cc1 | -14.5% (inactive)
72 | CCC(C)(C)C1CCc2[nH]nc(C(=O)NCCCNC(=O)OC(C)(C)C)c2C1 (centres undefined) | 7.94% (inactive)

Row | SMILES | inhibition
73 | Cc1ccccc1CN1CCN(CC(=O)NCc2ccccc2)CC1 | -8.48% (inactive)
74 | COc1ccc(C2CC(=O)Oc3c(C(CCN4CCN(c5ccccc5)CC4)c4ccc(N(C)C)cc4)c(OC)cc(OC)c32)cc1 (centres undefined) | 16.5% (inactive)
75 | COc1cc(C2CC(=O)Oc3c(C(CCN4CCOCC4)c4ccc(N(C)C)cc4)c(OC)cc(OC)c32)cc(OC)c1OC (centres undefined) | 19.5% (inactive)
76 | COc1ccc(C2CC(=O)Oc3c(C(CCN4CCOCC4)c4cc(OC)c(OC)c(OC)c4)c(OC)cc(OC)c32)cc1 (centres undefined) | -11.8% (inactive)
77 | COc1ccc(C(CCN2CCCC(C)C2)c2c(OC)cc(OC)c3c2OC(=O)CC3c2cc(OC)c(OC)c(OC)c2)cc1 (centres undefined) | -7.41% (inactive)
78 | COc1cc(C(CCN2CCOCC2)c2c(OC)cc(OC)c3c2OC(=O)CC3c2ccc(N(C)C)cc2)cc(OC)c1OC (centres undefined) | 13.9% (inactive)
79 | COc1cc(C2CC(=O)Oc3c(C(CCN4CCN(c5ccccc5)CC4)c4ccc(N(C)C)cc4)c(OC)cc(OC)c32)cc(OC)c1OC (centres undefined) | 18% (inactive)
80 | Cc1ccc(S(=O)(=O)NC(C)C(=O)Nc2ccc(C(N)=O)cc2)cc1 (centres undefined) | 7.11% (inactive)
81 | CN1C(=O)/C(=C\c2ccncc2)SC1=Nc1ccccc1 | 2.83% (inactive)
82 | CC(CCc1ccccc1)NC(=O)c1ccco1 (centres undefined) | 18.9% (inactive)
83 | COc1ccc(N=c2oc3c(OC)cccc3cc2C(=O)NCc2ccco2)c(OC)c1 | 10.4% (inactive)
84 | CCOc1ccccc1N(C(=O)c1snc(C(N)=O)c1N)C(C(=O)NCc1ccccc1)c1ccc(O)cc1 (centres undefined) | 11.4% (inactive)
85 | CCOc1cc(/C=N/NC(=O)c2cccc([N+](=O)[O-])c2)ccc1OS(=O)(=O)c1ccccc1 | -5.88% (inactive)
86 | OCCC1CN(C2CSCCSC2)CCN1Cc1ccccc1 (centres undefined) | -6.56% (inactive)
87 | CN1CCN(c2ccc(CNS(=O)(=O)c3ccc(F)cc3Cl)cc2)CC1 | -10.3% (inactive)
88 | Cc1nc(SCC(=O)NCc2ccccc2)c2c(=O)n(C)c(=O)n(C)c2n1 | -13.1% (inactive)
89 | Cc1ncc(CO)c(/C=N/NC(=O)c2ccc(O)cc2)c1O | 15.5% (inactive)
90 | Cc1ncc(CO)c(/C=N/NC(=O)c2ccccc2Br)c1O | 18.5% (inactive)
91 | Cc1ncc(CO)c(/C=N/NC(=O)c2ccoc2C)c1O | 7.34% (inactive)
92 | O=C(N/N=C/c1ccccn1)c1cccc(S(=O)(=O)N2CCCC2)c1 | -3% (inactive)
93 | COc1ccccc1NS(=O)(=O)c1cccc(C(=O)N/N=C/c2c(CO)cnc(C)c2O)c1 | 17.7% (inactive)
94 | COc1ccc(C(=O)N/N=C/c2c(CO)cnc(C)c2O)cc1 | 21.8% (inactive)
